Inconclusive results are not listed. Values without a mark were called inactive. Active and inactive are the calls of the source. Calls come from the whole dose curve; as a rule, active = well fitted curve in the direction sought with a large enough effect; inconclusive = small, poorly fitted or top-dose-only effect, or another doubt; inactive = no such curve, though single readings can be large; an effect the other way counts as inactive or inconclusive.

Assay [1] relates to Tov112D. The assay is described as follows: Primary qHTS to identify gynecologic anti-cancer compounds using libraries of approved drugs and bioactive compounds (AID 1345084). Note: nearly all actives have a fitted effect of over 55% in size. To be noted: Gynecologic cancer cell panel viability, ATPlite luminescence, 48 h; series mostly up to 57.5 µM. Summed up:
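Five-concentration response, 48 h; readout is ATP-driven luciferase luminescence.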

Assay [2] can be described thus: Drug repurposing screens with cells derived from glioblastoma tumor samples (AID 1345199). Note: nearly all actives have a fitted effect of over 40% in size. Note: potency is the fitted concentration of half-maximal effect. Conditions: GBM patient neurospheres viability, ATP luminescence, 48 h. Summed up:
(§1)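 Four patient lines of CD133+ GBM neurospheres were screened at several concentrations; hits were retested in those lines plus three slower-growing GBM lines, using 48-hour treatment and ATP-based viability.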

The test system of assay [3] is astro. Described as above. Conditions: viability, ATP luminescence, 48 h; series mostly up to 45.9 µM. In short, it runs like this:
as §1

[4] abbreviates: at 45.9 µM (top of the series), tumour line B.
Setting [5] is: at 45.9 µM (top of the series), tumour line D.
The mark [6] stands for this setting: at 46 µM (top of the series), tumour line A.
Where [7] appears, read: at 46.1 µM (top of the series), tumour line C.
Setting [8] is: at 20 µM (top of the series), tumour line C.
Setting [9] is: at 21.2 µM (top of the series), tumour line B.
The mark [10] stands for this setting: at 21.2 µM (top of the series), tumour line D.
Setting [11] is: at 21.3 µM (top of the series), tumour line A.
% is set by controls: 0 for no effect and ±100 for the full control effect.

On to `COc1cc(O)c(C(=O)c2ccccc2)cc1S(=O)(=O)O`, for which the Potency result in assay [1] and in assay [3] was “inactive” in each case. Moreover, the activity, negative = cell killing in assay [2] (setting [4]) was -4.01%; in assay [2] (setting [5]) it was -5.06%; in assay [2] (setting [6]), -20.9%; in assay [2] (setting [7]) it was 6.07%.

As to `CCN1CCN(C(=O)N[C@@H](C(=O)N[C@@H]2C(=O)N3C(C(=O)O)=C(CSc4nnnn4C)CS[C@H]23)c2ccc(O)cc2)C(=O)C1=O`, the Potency result in assay [1] and in assay [3] was “inactive” throughout. For the same compound, the activity, negative = cell killing in assay [2] (setting [4]) was -8.4%; in assay [2] (setting [5]), 9.51%; in assay [2] (setting [6]) it was -15%; in assay [2] (setting [7]), 0.963%.

With `Nc1nc(N)c(-c2ccccc2)s1`, the Potency result in assay [1] and in assay [3] was “inactive” each time. The activity, negative = cell killing in assay [2] (setting [4]) is -11%; in assay [2] (setting [5]), 8.98%; in assay [2] (setting [6]), -29.6%; in assay [2] (setting [7]), -25.4%.

For `CC(=O)Nc1ccc(CC(=O)O)cc1`, the Potency entry in assay [1] and in assay [3] was “inactive” each time. For the same compound, the activity, negative = cell killing in assay [2] (setting [4]) is 0.59%; in assay [2] (setting [5]), -5.02%; in assay [2] (setting [6]), -20.1%; in assay [2] (setting [7]), 3.56%.

Take `Cc1cccc(C)c1NC(=O)CN1CCCCCC1`: the Potency result in assay [1] and in assay [3] was “inactive” each time. Further, the activity, negative = cell killing in assay [2] (setting [4]) is -3.5%; in assay [2] (setting [5]), -16.9%; in assay [2] (setting [7]) it was -16.8%. Besides, the Potency in assay [2] (tumour line A) was 35.5 µM (active).

With `O=C(O)P(=O)(O)O`, the Potency entry in assay [1] and in assay [3] was “inactive” in each case. The activity, negative = cell killing in assay [2] (setting [4]) was -0.165%; in assay [2] (setting [5]) it was -25%; in assay [2] (setting [6]) it was -23.7%; in assay [2] (setting [7]) it was 21.2%.

`Cc1cc(C)cc(OCC2CNC(=O)O2)c1` (centres undefined): the Potency result in assay [1] and in assay [3] was “inactive” each time. Further, the activity, negative = cell killing in assay [2] (setting [4]) is 0.397%; in assay [2] (setting [5]) it was -17.2%; in assay [2] (setting [6]) it was -25.9%; in assay [2] (setting [7]) it was 3.04%.

Turning to `CN(C)CCC[C@@]1(c2ccc(F)cc2)OCc2cc(C#N)ccc21`, the Potency entry in assay [1] and in assay [3] was “inactive” throughout. Moreover, the activity, negative = cell killing in assay [2] (setting [4]) was 11.5%; in assay [2] (setting [5]), -13.7%; in assay [2] (setting [6]), -29.3%; in assay [2] (setting [7]) it was 2.89%.

Turning to `C[C@@H](O)[C@H]1C(=O)N2C(C(=O)O)=C(S[C@@H]3CN[C@H](CNS(N)(=O)=O)C3)[C@H](C)[C@H]12`, the Potency result in assay [1] and in assay [3] was “inactive” in each case. The activity, negative = cell killing in assay [2] (setting [4]) was -1.99%; in assay [2] (setting [5]) it was 1.38%; in assay [2] (setting [6]) it was -14.9%; in assay [2] (setting [7]) it was -16.7%.

Regarding `CCCCNC(=O)NS(=O)(=O)c1ccc(N)cc1`, the Potency entry in assay [1] and in assay [3] was “inactive” each time. Besides, the activity, negative = cell killing is -8.59% in assay [2] (setting [4]), 11% in assay [2] (setting [5]), -6.54% in assay [2] (setting [6]) and -25.7% in assay [2] (setting [7]).

In the case of `CCN(CC)CCOC(=O)C(Cc1cccc2ccccc12)CC1CCCO1` (centres undefined), the Potency result in assay [1] and in assay [3] was “inactive” each time. Also, the activity, negative = cell killing is 6.25% in assay [2] (setting [8]), -13.3% in assay [2] (setting [9]) and -13.7% in assay [2] (setting [10]). Besides, the Potency in assay [2] (tumour line A) was 11.2 µM (active).

As for `Cc1cc(NS(=O)(=O)c2ccc(N)cc2)nc(C)n1`, the Potency entry in assay [1] and in assay [3] was “inactive” each time. In addition, the activity, negative = cell killing is -14.8% in assay [2] (setting [4]), -16.4% in assay [2] (setting [5]), -27.1% in assay [2] (setting [6]) and -10.5% in assay [2] (setting [7]).

Consider `COc1cc(C(=S)N2CCOCC2)ccc1O`, for which the Potency result in assay [1] and in assay [3] was “inactive” throughout. Moreover, the activity, negative = cell killing in assay [2] (setting [4]) was -7.92%; in assay [2] (setting [5]), 6.32%; in assay [2] (setting [6]) it was -27.5%; in assay [2] (setting [7]), -22.1%.

Consider `CC(=O)NCCCCCC(=O)O`, for which the Potency result in assay [1] and in assay [3] was “inactive” throughout. Besides, the activity, negative = cell killing in assay [2] (setting [4]) was -15.6%; in assay [2] (setting [5]), -10%; in assay [2] (setting [6]) it was -23.3%; in assay [2] (setting [7]), -20.2%.

In the case of `COc1cc(C)nc(-n2nc(C)cc2OC)n1`, the Potency entry in assay [1] and in assay [3] was “inactive” in each case. In addition, the activity, negative = cell killing in assay [2] (setting [8]) was 16.5%; in assay [2] (setting [9]), 1.89%; in assay [2] (setting [10]), -16%; in assay [2] (setting [11]), -15.4%.

Turning to `Cc1c(-c2ccccc2)oc2c(C(=O)OCCN3CCCCC3)cccc2c1=O`, the Potency entry in assay [1] and in assay [3] was “inactive” throughout. For the same compound, the activity, negative = cell killing was 10.4% in assay [2] (setting [8]), -10.2% in assay [2] (setting [9]), -18.3% in assay [2] (setting [10]) and -8.03% in assay [2] (setting [11]).

`CCCCC(CC)COC(=O)/C=C/c1ccc(OC)cc1` (centres undefined): the Potency entry in assay [1] and in assay [3] was “inactive” throughout. Besides, the activity, negative = cell killing in assay [2] (setting [4]) was -11.8%; in assay [2] (setting [5]), -6.07%; in assay [2] (setting [6]) it was -26.1%; in assay [2] (setting [7]), 6.67%.

For the compound `CCOC(=O)[C@@](C)(N)Cc1ccc(O)c(O)c1`, the Potency result in assay [1] and in assay [3] was “inactive” each time. The activity, negative = cell killing is -6.91% in assay [2] (setting [8]), -8.87% in assay [2] (setting [9]), -6.68% in assay [2] (setting [10]) and -12.3% in assay [2] (setting [11]).

For `O=C1C(CCS(=O)c2ccccc2)C(=O)N(c2ccccc2)N1c1ccccc1` (centres undefined), the Potency result in assay [1] and in assay [3] was “inactive” throughout. Besides, the activity, negative = cell killing in assay [2] (setting [8]) is 4.04%; in assay [2] (setting [9]), 2.69%; in assay [2] (setting [10]) it was 2.83%; in assay [2] (setting [11]), -0.0177%.
